The values below come from article PMC5700166.

In one test the target is T1, GST-Dm-Relish (Drosophila melanogaster, UniProt Q94527 99-473).
T1 sequence: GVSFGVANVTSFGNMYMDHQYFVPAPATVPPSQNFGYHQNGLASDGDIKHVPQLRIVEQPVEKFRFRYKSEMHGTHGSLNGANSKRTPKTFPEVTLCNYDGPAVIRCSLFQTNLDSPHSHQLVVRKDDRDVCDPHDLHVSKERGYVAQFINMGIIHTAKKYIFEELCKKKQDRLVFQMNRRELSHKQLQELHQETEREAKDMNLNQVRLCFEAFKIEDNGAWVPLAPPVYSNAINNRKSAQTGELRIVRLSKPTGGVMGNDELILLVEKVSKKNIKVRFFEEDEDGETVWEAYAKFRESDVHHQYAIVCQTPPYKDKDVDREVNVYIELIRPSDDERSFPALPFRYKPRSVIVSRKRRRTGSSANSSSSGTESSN
The test is described as follows: protein-binding microarray (PBM); PBM: ~300 nM protein, 6 mM HEPES pH 7.8, 80 mM KCl, 0.5 mM EDTA, 0.5 mM EGTA, 6% glycerol, 35 ng/ul poly-dIdC, 1% milk, 1 h, room temperature; Ap Aiptasia and Nv Nematostella (sea anemones) / Co Capsaspora / Aq Amphimedon (sponge) / Dm Drosophila / Hu human; RHD is the Rel homology domain; high values mean tight binding. The conditions noted are these: dsDNA, one strand shown.
“CCGATTAACATCACGGAATGCCCTGATGTTAATCGGGTCTTGATTCGCTTGACGCTGCTG” had a binding signal of 1.71 z-score.
“CCGATTAACATCAGGAATTCCTATGATGTTAATCGGGTCTTGATTCGCTTGACGCTGCTG” returned a binding signal of 3.7 z-score.
Sequence “CCGATTAACATCACCCCCTCCCCTGATGTTAATCGGGTCTTGATTCGCTTGACGCTGCTG” gave a binding signal of 5.21 z-score.
In turn, “CCGATTAACATCAAGGGCATCCCTGATGTTAATCGGGTCTTGATTCGCTTGACGCTGCTG” yielded a binding signal of 5.6 z-score.
“CCGATTAACATCACGGAGATCCCTGATGTTAATCGGGTCTTGATTCGCTTGACGCTGCTG”: the binding signal was found to be 4.73 z-score.
Still for that read-out and setting: for “CCGATTAACATCAGTACTTCCCATGATGTTAATCGGGTCTTGATTCGCTTGACGCTGCTG” the value was 9.09 z-score.
Still for that read-out and setting: for “CCGATTAACATCAGGAATGCCCATGATGTTAATCGGGTCTTGATTCGCTTGACGCTGCTG” the value was 1.49 z-score; for “CCGATTAACATCACGGGATTGCCTGATGTTAATCGGGTCTTGATTCGCTTGACGCTGCTG”, 2.08 z-score.
Same read-out and setting: next, “CCGATTAACATCAAGGTGTTCCCTGATGTTAATCGGGTCTTGATTCGCTTGACGCTGCTG”: 4.31 z-score.
Turning to “CCGATTAACATCAGGAAAGCCCATGATGTTAATCGGGTCTTGATTCGCTTGACGCTGCTG”, the binding signal was 4.29 z-score.
The same measure, in the same setting: for “CCGATTAACATCAGGAAACACCATGATGTTAATCGGGTCTTGATTCGCTTGACGCTGCTG” the value was 1.77 z-score.
Still for that read-out and setting: for “CCGATTAACATCAGCGGAATTCCTGATGTTAATCGGGTCTTGATTCGCTTGACGCTGCTG” the value was 2.27 z-score.
The same measure, in the same setting: for “CCGATTAACATCAGGGGTACACATGATGTTAATCGGGTCTTGATTCGCTTGACGCTGCTG” the value was 1.13 z-score; for “CCGATTAACATCACCTCCCCCCCTGATGTTAATCGGGTCTTGATTCGCTTGACGCTGCTG”, 4.13 z-score.
Sequence “CCGATTAACATCACGGGATGCCCTGATGTTAATCGGGTCTTGATTCGCTTGACGCTGCTG” registered a binding signal of 5.65 z-score.
On the same count and under the same terms, next, “CCGATTAACATCAAGGAAATACCTGATGTTAATCGGGTCTTGATTCGCTTGACGCTGCTG”: 3.3 z-score; “CCGATTAACATCAGGGCATTCCATGATGTTAATCGGGTCTTGATTCGCTTGACGCTGCTG”: 1.84 z-score.
On to “CCGATTAACATCAAGGAAAGCCCTGATGTTAATCGGGTCTTGATTCGCTTGACGCTGCTG”, for which the binding signal was determined as 3.3 z-score.
Take “CCGATTAACATCACCGGAATTCCTGATGTTAATCGGGTCTTGATTCGCTTGACGCTGCTG”: the binding signal amounted to 3.45 z-score.
On the same count and under the same terms, next, “CCGATTAACATCACCGGAATTTCTGATGTTAATCGGGTCTTGATTCGCTTGACGCTGCTG”: 1.58 z-score.
Same read-out and setting: next, “CCGATTAACATCACGGCAACCCCTGATGTTAATCGGGTCTTGATTCGCTTGACGCTGCTG”: 1.46 z-score; “CCGATTAACATCAGGAGATCCCATGATGTTAATCGGGTCTTGATTCGCTTGACGCTGCTG”: 4.37 z-score.
Sequence “CCGATTAACATCAAGGAATGCCCTGATGTTAATCGGGTCTTGATTCGCTTGACGCTGCTG” came in with a binding signal of 1.35 z-score.
“CCGATTAACATCAGGGATTAACATGATGTTAATCGGGTCTTGATTCGCTTGACGCTGCTG”: the binding signal came out at 4.89 z-score.
The same measure, in the same setting: for “CCGATTAACATCAGGAGGTTCCCTGATGTTAATCGGGTCTTGATTCGCTTGACGCTGCTG” the value was 2.47 z-score; for “CCGATTAACATCACGGGATGTCCTGATGTTAATCGGGTCTTGATTCGCTTGACGCTGCTG”, 3.42 z-score.
Still for that read-out and setting: next, “CCGATTAACATCACGGGGGGGGCTGATGTTAATCGGGTCTTGATTCGCTTGACGCTGCTG”: 4.98 z-score.
On the same count and under the same terms, for “CCGATTAACATCAGGGCATCCCATGATGTTAATCGGGTCTTGATTCGCTTGACGCTGCTG” the value was 5.99 z-score.
The sequence “CCGATTAACATCAGGAATCCCAATGATGTTAATCGGGTCTTGATTCGCTTGACGCTGCTG” gave a binding signal of 7.14 z-score.
On the same count and under the same terms, for “CCGATTAACATCACGGGATCTCCTGATGTTAATCGGGTCTTGATTCGCTTGACGCTGCTG” the value was 4.06 z-score; for “CCGATTAACATCAGGGGTGCCCATGATGTTAATCGGGTCTTGATTCGCTTGACGCTGCTG”, 3.52 z-score.
Still for that read-out and setting: next, “CCGATTAACATCACGGGCTTTCCTGATGTTAATCGGGTCTTGATTCGCTTGACGCTGCTG”: 3.81 z-score.
“CCGATTAACATCAGGCAATCCCATGATGTTAATCGGGTCTTGATTCGCTTGACGCTGCTG” had a binding signal of 2.82 z-score.
Same read-out and setting: for “CCGATTAACATCAAGGGGGGGATTGATGTTAATCGGGTCTTGATTCGCTTGACGCTGCTG” the value was 5.64 z-score.

A further test deals with T2, GST-Aq-NF-kB (Amphimedon queenslandica, UniProt A9Y5G7 2-389).
T2 sequence: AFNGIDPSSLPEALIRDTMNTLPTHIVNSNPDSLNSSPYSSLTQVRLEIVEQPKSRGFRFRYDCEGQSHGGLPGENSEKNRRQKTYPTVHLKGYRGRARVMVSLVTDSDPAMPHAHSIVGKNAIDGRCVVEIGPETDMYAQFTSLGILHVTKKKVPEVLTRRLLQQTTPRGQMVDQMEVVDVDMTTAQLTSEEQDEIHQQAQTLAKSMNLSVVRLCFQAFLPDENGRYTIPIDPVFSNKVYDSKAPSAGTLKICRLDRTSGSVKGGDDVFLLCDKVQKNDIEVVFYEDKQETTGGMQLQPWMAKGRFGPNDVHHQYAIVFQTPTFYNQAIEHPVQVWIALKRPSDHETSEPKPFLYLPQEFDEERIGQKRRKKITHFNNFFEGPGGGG
The description is as above. The conditions noted are these: dsDNA, one strand shown.
As for “CCGATTAACATCACGGAATGCCCTGATGTTAATCGGGTCTTGATTCGCTTGACGCTGCTG”, the binding signal is 2.6 z-score.
The same measure, in the same setting: next, “CCGATTAACATCAGGAATTCCTATGATGTTAATCGGGTCTTGATTCGCTTGACGCTGCTG”: 2.07 z-score; “CCGATTAACATCACCCCCTCCCCTGATGTTAATCGGGTCTTGATTCGCTTGACGCTGCTG”: 4.84 z-score.
Still for that read-out and setting: for “CCGATTAACATCAAGGGCATCCCTGATGTTAATCGGGTCTTGATTCGCTTGACGCTGCTG” the value was 2.86 z-score; for “CCGATTAACATCACGGAGATCCCTGATGTTAATCGGGTCTTGATTCGCTTGACGCTGCTG”, 3.81 z-score; for “CCGATTAACATCAGTACTTCCCATGATGTTAATCGGGTCTTGATTCGCTTGACGCTGCTG”, 2.53 z-score.
Same read-out and setting: next, “CCGATTAACATCAGGAATGCCCATGATGTTAATCGGGTCTTGATTCGCTTGACGCTGCTG”: 1.96 z-score; “CCGATTAACATCACGGGATTGCCTGATGTTAATCGGGTCTTGATTCGCTTGACGCTGCTG”: 2.41 z-score; “CCGATTAACATCAAGGTGTTCCCTGATGTTAATCGGGTCTTGATTCGCTTGACGCTGCTG”: 2.49 z-score.
Sequence “CCGATTAACATCAGGAAAGCCCATGATGTTAATCGGGTCTTGATTCGCTTGACGCTGCTG” displayed a binding signal of 3.12 z-score.
On the same count and under the same terms, next, “CCGATTAACATCAGGAAACACCATGATGTTAATCGGGTCTTGATTCGCTTGACGCTGCTG”: 1.49 z-score; “CCGATTAACATCAGCGGAATTCCTGATGTTAATCGGGTCTTGATTCGCTTGACGCTGCTG”: 1.89 z-score; “CCGATTAACATCAGGGGTACACATGATGTTAATCGGGTCTTGATTCGCTTGACGCTGCTG”: 1.07 z-score.
The same measure, in the same setting: for “CCGATTAACATCACCTCCCCCCCTGATGTTAATCGGGTCTTGATTCGCTTGACGCTGCTG” the value was 3.93 z-score.
For “CCGATTAACATCACGGGATGCCCTGATGTTAATCGGGTCTTGATTCGCTTGACGCTGCTG”, the binding signal turned out to be 3.09 z-score.
“CCGATTAACATCAAGGAAATACCTGATGTTAATCGGGTCTTGATTCGCTTGACGCTGCTG” returned a binding signal of 3.81 z-score.
The same measure, in the same setting: next, “CCGATTAACATCAGGGCATTCCATGATGTTAATCGGGTCTTGATTCGCTTGACGCTGCTG”: 2.1 z-score; “CCGATTAACATCAGTAGTGGGGCTGATGTTAATCGGGTCTTGATTCGCTTGACGCTGCTG”: 1.72 z-score.
Same read-out and setting: for “CCGATTAACATCAAGGAAAGCCCTGATGTTAATCGGGTCTTGATTCGCTTGACGCTGCTG” the value was 3.45 z-score; for “CCGATTAACATCACCGGAATTCCTGATGTTAATCGGGTCTTGATTCGCTTGACGCTGCTG”, 2.36 z-score.
Regarding “CCGATTAACATCACCGGAATTTCTGATGTTAATCGGGTCTTGATTCGCTTGACGCTGCTG”, the binding signal was found to be 2.45 z-score.
With “CCGATTAACATCAGGGTCTTATATGATGTTAATCGGGTCTTGATTCGCTTGACGCTGCTG”, the binding signal stood at 2.15 z-score.
Sequence “CCGATTAACATCAAGAAATTTCCTGATGTTAATCGGGTCTTGATTCGCTTGACGCTGCTG” displayed a binding signal of 2.06 z-score.
Sequence “CCGATTAACATCACGGCAACCCCTGATGTTAATCGGGTCTTGATTCGCTTGACGCTGCTG” returned a binding signal of 2.35 z-score.
Same read-out and setting: for “CCGATTAACATCAGGAGATCCCATGATGTTAATCGGGTCTTGATTCGCTTGACGCTGCTG” the value was 2.7 z-score; for “CCGATTAACATCAAGGAATGCCCTGATGTTAATCGGGTCTTGATTCGCTTGACGCTGCTG”, 2.68 z-score.
Same read-out and setting: for “CCGATTAACATCAGGGATTAACATGATGTTAATCGGGTCTTGATTCGCTTGACGCTGCTG” the value was 1.83 z-score; for “CCGATTAACATCAGGAATATTCCTGATGTTAATCGGGTCTTGATTCGCTTGACGCTGCTG”, 1.34 z-score; for “CCGATTAACATCAGGAGGTTCCCTGATGTTAATCGGGTCTTGATTCGCTTGACGCTGCTG”, 3.68 z-score.
For “CCGATTAACATCACGTAAGGGATTGATGTTAATCGGGTCTTGATTCGCTTGACGCTGCTG”, the binding signal was determined as 2.43 z-score.
In turn, “CCGATTAACATCACGGGATGTCCTGATGTTAATCGGGTCTTGATTCGCTTGACGCTGCTG” showed a binding signal of 3.06 z-score.
Still for that read-out and setting: for “CCGATTAACATCACGGGGGGGGCTGATGTTAATCGGGTCTTGATTCGCTTGACGCTGCTG” the value was 4.34 z-score.
On the same count and under the same terms, next, “CCGATTAACATCAGGGCATCCCATGATGTTAATCGGGTCTTGATTCGCTTGACGCTGCTG”: 2.34 z-score.
Consider “CCGATTAACATCAGGAATCCCAATGATGTTAATCGGGTCTTGATTCGCTTGACGCTGCTG”, for which the binding signal amounted to 1.48 z-score.
“CCGATTAACATCACGGGATCTCCTGATGTTAATCGGGTCTTGATTCGCTTGACGCTGCTG”: the binding signal was 3.77 z-score.
Sequence “CCGATTAACATCAGGGGTGCCCATGATGTTAATCGGGTCTTGATTCGCTTGACGCTGCTG” registered a binding signal of 1.5 z-score.
The same measure, in the same setting: next, “CCGATTAACATCACGGGCTTTCCTGATGTTAATCGGGTCTTGATTCGCTTGACGCTGCTG”: 4.66 z-score; “CCGATTAACATCAGGCAATCCCATGATGTTAATCGGGTCTTGATTCGCTTGACGCTGCTG”: 1.38 z-score; “CCGATTAACATCAAGGGGGGGATTGATGTTAATCGGGTCTTGATTCGCTTGACGCTGCTG”: 5.59 z-score.
